# Rows were chosen to be rich in hits. Some 11% of all compounds tested hit in one or more screens of this group.
# HPGD block = HPGD (human) dehydrogenase inhibition; P15428; purified HPGD, NADH fluorescence kinetic, PGE2 substrate; Potency, µM, actives largely listed as inhibitors; 150,000 tested, 4.3% active
#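 20 nM HPGD preincubated 15 min at room temperature with compound in 50 mM Tris-HCl pH 8, 0.01% Tween 20. Started with 1 mM NAD+ and 30 uM prostaglandin E2; NADH fluorescence (360/450 nm) read 5 times over 30-s intervals, last minus first.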
# IMPase Li cell = cell-permeable IMPase inhibitors with lithium potentiation | 210,000 tested, 0.35% active | CHO-M1 cells, IP1 TR-FRET (IP-One), carbachol + lithium | Potency, µM (doses to about 59.4 µM), usual class: inhibitors | AID 1457; active = well fitted inhibition curve with a large enough effect; inconclusive = small, poorly fitted or top-dose-only effect; inactive = no such curve, though single readings can be large or run the other way;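 also: IP1 builds up when IMPase is blocked and the TR-FRET signal falls; nearly all actives have a fitted effect of over 50% in size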
#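 IP1 accumulation measured by competitive TR-FRET in lysed CHO-M1 cells after 30 min compound exposure at 37C, with a small lithium addition to potentiate weak responses. Hill-equation AC50 from ratio and donor-channel data.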
# IMPase inh = membrane-permeable compound that blocks inositol monophosphatase | 120,000 tested, under 10 active | CHO-M1 cells, IP1 accumulation, HTRF TR-FRET ratio | inhibition (IP1 accumulation), % at 46.1 µM; active = well fitted curve in the direction sought with a large enough effect in the signal ratio, not every such curve was filed as active; inconclusive = small, poorly fitted or top-dose-only effect, or a change in a side signal; inactive = no such curve, though single readings can be large or run the other way; the % refers to the signal ratio;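 also: cells stimulated with carbachol in lithium chloride buffer; higher means more IMPase inhibition seen as more IP1 and lower FRET ratio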
#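 In this qHTS, compounds (final up to 46 uM) act on CHO-M1 cells that are then activated through the M1 receptor with carbachol, in pH 7.4 buffer containing 50 mM LiCl, for 30 min. IP1 accumulation is quantified by the IP-One immunoassay.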
# PNC inhibitor = inhibitors of perinucleolar compartment assembly. PC3M PTB-GFP, PNC prevalence imaging, 16 h; stronger effect = lower value. activity change (PNC), negative = inhibition, % at 10 µM. 140,000 tested, 3.1% active. AID 2417;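 active = readout at or below -70, meaning at least 70% loss of cells showing the perinucleolar compartment, a nuclear body marking cancer cells; inconclusive = readout between -30 and a set limit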
#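 Read-out is percentage of cells bearing a perinucleolar compartment, from automated 20x imaging of fixed, Hoechst-stained PC3M PTB-GFP cells. Cells were seeded 4 h, then exposed 16 h to compound (23 nl of library stock) in duplicate plates.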
# ALDH1A1 inh = inhibitors of human aldehyde dehydrogenase 1A1. Purified ALDH1A1, NADH fluorescence, propionaldehyde substrate. P00352. 220,000 tested, 7.3% active. Potency, µM (doses to about 75.3 µM), hits mostly inhibitors
# Target sequence (P00352 whole entry, looked up): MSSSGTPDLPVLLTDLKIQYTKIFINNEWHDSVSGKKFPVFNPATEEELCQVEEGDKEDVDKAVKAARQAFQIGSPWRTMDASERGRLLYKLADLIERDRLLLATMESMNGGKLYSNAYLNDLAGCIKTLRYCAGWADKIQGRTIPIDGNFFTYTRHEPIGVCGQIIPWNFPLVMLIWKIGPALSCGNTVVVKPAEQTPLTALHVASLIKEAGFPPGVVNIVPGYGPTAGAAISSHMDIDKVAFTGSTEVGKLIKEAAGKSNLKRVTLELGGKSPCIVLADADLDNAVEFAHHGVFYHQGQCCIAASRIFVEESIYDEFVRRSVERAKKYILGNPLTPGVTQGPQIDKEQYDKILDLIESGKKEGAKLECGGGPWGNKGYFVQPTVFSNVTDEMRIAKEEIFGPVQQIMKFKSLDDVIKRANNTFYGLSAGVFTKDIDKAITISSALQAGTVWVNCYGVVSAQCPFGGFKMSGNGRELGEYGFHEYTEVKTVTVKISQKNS
# Numbers stand for hits; n = inactive; u = inconclusive; x = no result given; [ ] = remark or other dose. Unless noted, calls follow the shape of the dose curve; as a rule, active = well fitted inhibition curve with a large enough effect (not every such curve was filed as active); inconclusive = small, poorly fitted or top-dose-only effect, or another doubt; inactive = no such curve, though single readings can be large or run the other way.
SMILES,HPGD block,IMPase Li cell,IMPase inh,PNC inhibitor,ALDH1A1 inh
COc1ccc(O)c(C(=O)c2cnn(-c3ccccn3)c2)c1,x,n,x,x,n
COc1cc(OC)cc(-n2nnnc2SCC(=O)N2CCCc3ccccc32)c1,n,n,n,u,2.8µM
C=CCNC(=O)c1ccc(OC)cc1,x,x,x,x,n
Cc1cc(CNC(=O)c2ccc3c(c2)OCO3)c2ccccc2n1,x,n,x,x,u
CC(C)CC1CC(C)(c2csc(NNC(=O)c3ccccc3)n2)OC1=O (configuration not stated),x,n,x,x,n
CCOC(=O)CSc1nnc(CSc2nc3sc4c(c3c(=O)[nH]2)CCC4)n1-c1ccccc1,8.9µM,n,n,n,n
CCOC(=O)c1sc(NC(=O)C2CC2)nc1C,n,n,n,n,n
O=S(=O)(NC1CCCCCC1)c1cccc2cccnc12,n,n,n,n,14µM
CCOC(=O)C1CCN(C(=O)c2ccc(NC(=O)C3CCCO3)cc2)CC1 (configuration not stated),25µM,n,n,n,n
Cc1ccc(S(=O)(=O)N2CCCOC2CNC(=O)C(=O)NCc2cccs2)cc1 (configuration not stated),n,n,x,n,11µM
C(=N\Nc1ccccn1)/c1ccc2c(c1)OCCO2,x,n,x,x,n
CN(C)/C=C/c1onc(-c2c(Cl)cccc2Cl)c1C#N,x,n,x,x,13µM
O=C(c1cnn(C(=O)COc2ccc(Cl)cc2)c1)c1ccccc1O,n,n,x,u,4.5µM
Cc1cccn2c(=O)c(/C=C(\C#N)S(=O)(=O)c3ccccc3)c(N3CCN(C)CC3)nc12,n,n,n,u,11µM
C[C@@H]1c2ccccc2Cn2cc3c(c21)C(=O)c1cccc(OP(=O)(O)OCc2ccccc2)c1C3=O,n,n,x,x,n[13.5 µM]
CC1(C)CC(=O)C=C(NCc2ccccc2)C1,n,n,n,u,n
Cc1ccccc1N1C(=O)CN(Cc2sccc2C)C1=S,n,n,x,n,n
O=C(O)Cc1nc2nc3c(c(=O)n2[nH]1)CCCC3,n,n,n,n,n
Cc1ccc(Nc2nc(N)nc(CSc3ncccn3)n2)cc1,n,n,n,n,n
CCC(=O)N1CCc2cc(S(=O)(=O)NCCCOC)ccc21,28µM,n,n,n,20µM
Cc1ccc(NS(=O)(=O)c2ccc(CCC(=O)NCc3cccnc3)cc2)cc1,x,n,x,x,8.91µM
CCOc1cc(NS(=O)(=O)c2ccc(NC(C)=O)cc2)c(OCC)cc1NC(=O)c1cccs1,n,n,x,u,n
Cn1c(=O)c2c(nc(SCC(=O)OCc3ccccc3)n2C)n(C)c1=O,n,n,n,-96,n
O=C(Nc1ccc(Cl)c([N+](=O)[O-])c1)C(NCCCO)c1ccccc1 (configuration not stated),n,n,x,u,0.71µM
Oc1ccccc1/C=N/NC(=S)NC1CC2C=CC1C2 (configuration not stated),x,x,x,x,25.1µM
SMILES,HPGD block,IMPase Li cell,IMPase inh,PNC inhibitor,ALDH1A1 inh
O=C(Nc1cc(Oc2ccc(Cl)cc2)cc([N+](=O)[O-])c1)c1ccco1,n,n,x,n,n
COc1ccc2c(c1)c(CC(=O)O)c(C)n2Cc1ccc(Cl)cc1,n,n,n,x,25µM
CC(CS(=O)(=O)c1cccc2cccnc12)N1CCCCC1 (configuration not stated),x,x,n,n,20µM
COc1ccc(C2=N[C@H](c3ccccc3)CO2)cc1,n,n,x,x,u
CC1(C)CCC(NC(=O)[C@H](N)CCC(=O)O)CC1,x,x,n,x,x
Nn1c(SCc2cccc(C(F)(F)F)c2)nnc1-c1ccco1,n,n,n,n,22µM
CCOc1ccc2ncc(S(=O)(=O)c3ccc(C)cc3)c(N3CCC4(CC3)OCCO4)c2c1,x,x,n,u,3.2µM
Cc1[nH]c2ccccc2c1-c1nc(-c2ccc(Cl)cc2)nnc1-c1ccccc1,x,n,x,x,n
NS(=O)(=O)c1ccc(NC(=S)NCc2ccccc2)cc1,20µM,n,n,-97,20µM
Cc1ccc(S(=O)(=O)n2nc(-c3cccnc3)nc2N)cc1,n,n,n,u,n
COc1ccc(OCC(=O)N2CCN(C(=O)c3cccc(OC)c3OC)CC2)cc1,x,x,n,x,x
O=C(O)c1ccc(NC(=O)C2CC=CCC2C(=O)O)cc1 (configuration not stated),n,n,n,n,n
CCn1c(SCC(=O)N=Nc2c(O)[nH]c3ccccc23)nc2ccccc21,n,n,x,n,6.31µM
NNC(=O)C12CC3CC(C1)CC(n1ncnn1)(C3)C2,n,n,x,n,3.5µM
C=CCNC(=O)N1CCc2nc(-c3ccccc3)c3c(c2C1)CO[C@@H](C)C3,n,n,x,x,n[13.5 µM]
COc1ccc(S(=O)(=O)N2CCOCC2)cc1NC(=O)CCc1c[nH]c2ccccc12,x,n,x,x,14µM
CCOc1ccccc1CN1CCN(S(=O)(=O)CC)CC1,n,n,n,u,n
N#Cc1c(N)c(C(=O)c2ccccc2)n2c1CCCC2,n,n,n,n,n
COCCn1nnnc1C(c1cc2cc(C)ccc2[nH]c1=O)N1CCCCCC1 (configuration not stated),n,n,n,n,25µM
CC1CCCO1 (configuration not stated),n,n,x,x,n
COCCN(CC(=O)Nc1ccccc1)S(=O)(=O)c1ccc(S(=O)(=O)N2CCCC2)cc1,n,n,n,n,n
O=[N+]([O-])c1ccccc1/C=N/Nc1nnc(-c2ccccc2)c(-c2ccccc2)n1,n,n,n,n,0.282µM
CCN(CC)C(=O)C1CCCN(c2ccc([N+](=O)[O-])cc2/C=N/NC(=O)c2ccccc2)C1 (configuration not stated),n,n,x,n,28.2µM
CCOC(=O)CSc1nc2sc(C)c(C)c2c(=O)[nH]1,3.55µM,n,n,n,n
CSc1nnc(-c2sc(-c3ccccc3)nc2C)n1C,u,n,n,n,u
SMILES,HPGD block,IMPase Li cell,IMPase inh,PNC inhibitor,ALDH1A1 inh
CCCCCCCCCCCCCCCCOCC(CO)OC(C)=O (configuration not stated),n,n,x,x,n
Cn1ncc(Br)c1C(=O)NC1C2CC3CC(C2)CC1C3 (configuration not stated),n,n,x,n,n
COc1ccc2c(c1)O[C@@H](c1cccc(C(F)(F)F)c1)[C@H](OC(=O)NS(=O)(=O)c1ccc(C)cc1)C2=O,n,n,x,x,n
CCCSc1nc(C)c(-c2csc(C(C#N)=C3CCCC3)n2)cc1C#N,n,n,u,u,22µM
O=C(c1c[nH]c(C(=O)C(Cl)(Cl)Cl)c1)c1ccc(F)cc1Cl,x,n,x,x,1µM
O=C(CNc1cccc(C(F)(F)F)c1)N/N=C/c1ccccc1C(=O)O,x,x,x,x,n
